Consider 13 compounds from the supplement of paper PMC6607015.

Counter-ions that a name gives are not always drawn.

Common to all, as to conditions: compound concentration in added solution (µM; 5 µl added to 20 µl cells): 10; 18 h
The subject of assay [1] is A431. Description: LBPA endosome anti-LBPA integrated intensity (sum per cell), Z-score; higher = more LBPA staining. The method, boiled down: (§1)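 Reported values are Z-scores from AcuityXpress normalisation of per-cell integrated LBPA or filipin staining. HeLa MZ or A431 cells (3,500/well in 20 µl) were seeded onto 5 µl of 10 µM compound solution in duplicate 384-well plates, incubated 18 h, fixed in 4% PFA, stained and imaged at 20×. MetaXpress segmentation measured the intensity over the whole cell or within LBPA endosomes.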

In assay [2] the test system is HeLa MZ. The description is as above. The method, boiled down: as §1
Assay [3] relates to A431. Nature of the assay: whole-cell filipin (free cholesterol) integrated intensity, Z-score; higher = more cholesterol staining. In outline: as §1
Assay [4] has as its system HeLa MZ. Described as above. In outline: as §1
The test system of assay [5] is A431. Nature of the assay: filipin (cholesterol) integrated intensity within LBPA endosomes, Z-score; higher = more cholesterol in LBPA endosomes. In outline: as §1
In assay [6] the test system is HeLa MZ. The description is as above. The method, boiled down:
as §1

In the case of `COc1ccc2c(c1)C(=O)N(CCc1ccc(S(=O)(=O)NC(=O)NC3CCCCC3)cc1)C(=O)C2(C)C` [Gliquidone], the “LBPA endosome anti-LBPA integrated intensity (z-score)” value in assay [1] was -0.483; in assay [2], 0.216. Besides, the “whole-cell filipin (z-score)” value in assay [3] is -0.152; in assay [4], -0.511. Besides, the “filipin (z-score)” value was -0.531 in assay [5] and -0.598 in assay [6].

Regarding `CN(c1nccc(=O)[nH]1)C1CCN(c2nc3ccccc3n2Cc2ccc(F)cc2)CC1` [Mizolastine], the “LBPA endosome anti-LBPA integrated intensity (z-score)” value was -0.6 in assay [1] and 0.425 in assay [2]. The “whole-cell filipin (z-score)” value was -0.708 in assay [3] and 0.222 in assay [4]. The results for the “filipin (z-score)” value in assay [5] and in assay [6] were -0.551 and 0.0832, respectively.

As for `O=C1c2c(O)cccc2Cc2cccc(O)c21` [Anthralin], the “LBPA endosome anti-LBPA integrated intensity (z-score)” value is -0.344 in assay [1] and 0.592 in assay [2]. For the same compound, the “whole-cell filipin (z-score)” value in assay [3] came out at 0.169; in assay [4], 2.01. Besides, the “filipin (z-score)” value in assay [5] is -0.334; in assay [6], -0.134.

For the compound `Clc1ccccc1C(c1ccccc1)(c1ccccc1)n1ccnc1` [Clotrimazole], the “LBPA endosome anti-LBPA integrated intensity (z-score)” value was -0.44 in assay [1] and 0.655 in assay [2]. Moreover, the figures for the “whole-cell filipin (z-score)” value in assay [3] and in assay [4] were -0.0982 and 0.216, respectively. The figures for the “filipin (z-score)” value in assay [5] and in assay [6] were -0.276 and -0.063, respectively.

As for `CN[C@@H]1[C@@H](O[C@H]2O[C@H](CO)[C@@H](N)[C@H](O)[C@H]2O)OC2C[C@@H](N)[C@@H](O[C@H]3[C@H](O)[C@@H](O)[C@H](N)C[C@@H]3N)OC2[C@@H]1O` (stereo partly drawn) [Apramycin], the “LBPA endosome anti-LBPA integrated intensity (z-score)” value in assay [1] was -0.469; in assay [2], -0.358. The “whole-cell filipin (z-score)” value in assay [3] is -0.077; in assay [4] it was -0.329. Also, the “filipin (z-score)” value in assay [5] is -0.402; in assay [6], -0.523.

Regarding `CN(C)CCC(c1ccc(Br)cc1)c1ccccn1` (stereo not drawn) [Brompheniramine maleate], the results for the “LBPA endosome anti-LBPA integrated intensity (z-score)” value in assay [1] and in assay [2] were -0.686 and -0.0361, respectively. Further, the “whole-cell filipin (z-score)” value in assay [3] was -0.609; in assay [4], -0.596. For the same compound, the “filipin (z-score)” value was -0.344 in assay [5] and 0.233 in assay [6].

`Cc1nc2ccccn2c(=O)c1CCN1CCC(C(=O)c2ccc(F)cc2)CC1` [Pirenperone]: the “LBPA endosome anti-LBPA integrated intensity (z-score)” value in assay [1] was 1.82; in assay [2], 2.56. For the same compound, the “whole-cell filipin (z-score)” value in assay [3] came to 1.36; in assay [4] it was 1.21. Also, the “filipin (z-score)” value worked out at 1.54 in assay [5] and 2.01 in assay [6].

On to `Cn1ccnc1S` [Methimazole], for which the entries for the “LBPA endosome anti-LBPA integrated intensity (z-score)” value in assay [1] and in assay [2] were -0.549 and -0.811, respectively. Moreover, the “whole-cell filipin (z-score)” value is -0.397 in assay [3] and -0.237 in assay [4]. The “filipin (z-score)” value in assay [5] is -0.496; in assay [6], -0.58.

As for `Nc1ccc(S(=O)(=O)c2ccc(N)cc2)cc1` [Dapsone], the “LBPA endosome anti-LBPA integrated intensity (z-score)” value in assay [1] is -0.514; in assay [2], -0.767. The results for the “whole-cell filipin (z-score)” value in assay [3] and in assay [4] were -0.45 and -0.817, respectively. For the same compound, the “filipin (z-score)” value in assay [5] was -0.55; in assay [6], -0.603.

Regarding `CC(=O)NS(=O)(=O)c1ccc(N)cc1` [Sulfacetamide sodic hydrate], the “LBPA endosome anti-LBPA integrated intensity (z-score)” value was -0.453 in assay [1] and -0.433 in assay [2]. Further, the “whole-cell filipin (z-score)” value was -0.701 in assay [3] and -0.53 in assay [4]. The results for the “filipin (z-score)” value in assay [5] and in assay [6] were -0.475 and -0.628, respectively.

For the compound `CC(C)(C)NC[C@H](O)COc1cccc2c1CCCC2=O` [(-) -Levobunolol hydrochloride], the “LBPA endosome anti-LBPA integrated intensity (z-score)” value in assay [1] was -0.264; in assay [2], 1.1. Further, the “whole-cell filipin (z-score)” value in assay [3] is -0.125; in assay [4], -0.19. In addition, the “filipin (z-score)” value in assay [5] was -0.327; in assay [6], 0.118.

With `C[C@]12CCC(=O)C=C1CC[C@@H]1[C@@H]2C(=O)C[C@@]2(C)[C@H]1CC[C@]2(O)C(=O)CO` [Cortisone], the “LBPA endosome anti-LBPA integrated intensity (z-score)” value in assay [1] is -0.412; in assay [2], 0.126. The results for the “whole-cell filipin (z-score)” value in assay [3] and in assay [4] were -0.734 and -0.61, respectively. Further, the “filipin (z-score)” value was -0.464 in assay [5] and -0.486 in assay [6].

Turning to `CCc1ccc(CCOc2ccc(CC3SC(=O)NC3=O)cc2)nc1` (stereo not drawn) [Pioglitazone], the results for the “LBPA endosome anti-LBPA integrated intensity (z-score)” value in assay [1] and in assay [2] were -0.492 and -0.449, respectively. Besides, the “whole-cell filipin (z-score)” value was -0.697 in assay [3] and -0.748 in assay [4]. The entries for the “filipin (z-score)” value in assay [5] and in assay [6] were -0.5 and -0.629, respectively.
